For one assay, the target named is CWF19L2. Description: pooled miR-30 sensor sort-seq; sequence = guide strand. As to conditions: shRNA.
Regarding TTTACTAAGTCTGATTCTCTAC, the sensor-assay potency score (higher = more potent) was -0.315.
Same read-out and setting: for TAATCTTTCTTCACTGTTCTTG the value was 0.0595; for TTTCTTGACAATTTTGTGCTTT, 0.803.
Turning to TTCTACTTTGTTTCTCAGCTTG, the sensor-assay potency score (higher = more potent) turned out to be 0.279.
The same measure, in the same setting: the same measure for TGTTGTAGCATATCTATCCCTT: -0.316; for TAAATTAACTGAACAATTCGGA: 0.661.
Same read-out and setting: for TTAGCCAGCTTAATCCACCATC the value was 0.0576; for TTGCAGTATCTGTTGTAGCATA, -0.923.
The same measure, in the same setting: the same measure for TTAGTAATCGATGACACACTAC: -0.494; for TTAGATTCTCTTCTACACGTTT: -0.587; for TAATCCACCATCTTCTACCACT: -1.06.
TTGTTTCTCAGCTTGTTCCTTC showed a sensor-assay potency score (higher = more potent) of 0.329.

Another assay deals with CXCL1. The assay is described as above. As to conditions: shRNA.
TCGATGATTTTCTTAACTATGG had a sensor-assay potency score (higher = more potent) of -1.57.
Still for that read-out and setting: the same measure for TGATTTTCTTAACTATGGGGGA: -0.639.
Take TGAGGCAAGCTTTCCGCCCATT: the sensor-assay potency score (higher = more potent) was -1.55.
ACACTTTGGATGTTCTTGGGGT gave a sensor-assay potency score (higher = more potent) of -0.0598.
Regarding ATGATTTTCTTAACTATGGGGG, the sensor-assay potency score (higher = more potent) was -0.365.

Source of the values: the OligoGym collection.
Note: reference of the scale not given here.
